Test results as given in PubChem BioAssay (NCATS).
Inconclusive results are not listed. Calls of active or inactive are those of the source. Calls come from the whole dose curve; as a rule, active = well fitted curve in the direction sought with a large enough effect; inconclusive = small, poorly fitted or top-dose-only effect, or another doubt; inactive = no such curve, though single readings can be large; an effect the other way counts as inactive or inconclusive.

How the values were obtained:
[1] = qHTS of pediatric cancer cell lines to identify multiple opportunities for drug repurposing: Primary screen for Rh41 cells (AID 1347108); note: nearly all actives have a fitted effect of over 70% in size
Outline: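 ATP-based luminescence (CellTiter-Glo) quantifies viability after a 48-hour exposure. Compounds are dosed across 8 or 11 final concentrations; DMSO and 2.3 µM bortezomib serve as controls.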

[2] = qHTS of pediatric cancer cell lines to identify multiple opportunities for drug repurposing: Confirmatory screen for NB1643 cells (AID 1347109); note: nearly all actives have a fitted effect of over 45% in size
Outline: (§1)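 Cells (500-1,000/well) in growth media were settled 5 h at 37 degrees C, then given compounds for 48 h. Viability was read as CellTiter-Glo luminescence. Primary runs used MIPE at 11 points (0.78 nM-46 µM) and NPC at 8 points (0.59 nM-46 µM); follow-ups used 11 points.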

[3] = qHTS of pediatric cancer cell lines to identify multiple opportunities for drug repurposing: Confirmatory screen for A673 cells (AID 1347110);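 note: cells exposed to compound for 48 h before the viability read; nearly all actives have a fitted effect of over 65% in size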
Outline: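 qHTS titration format: primary MIPE 0.78 nM-46 µM (11 pts), NPC 0.59 nM-46 µM; confirmation 11 pts. 48 h, CTG luminescence.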

[4] = qHTS of pediatric cancer cell lines to identify multiple opportunities for drug repurposing: Confirmatory screen for SK-N-MC cells (AID 1347111);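 note: cells exposed to compound for 48 h before the readout; nearly all actives have a fitted effect of over 70% in size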
Outline: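 Metabolically active cells were quantified by ATP-dependent luminescence (CellTiter-Glo, 15 min at room temperature) following 48 h treatment. Cells had been plated at 500-1,000 per well and settled for 5 h beforehand.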

[5] = qHTS of pediatric cancer cell lines to identify multiple opportunities for drug repurposing: Confirmatory screen for BT-12 cells (AID 1347112); note: nearly all actives have a fitted effect of over 55% in size
Outline: as §1

[6] = qHTS of pediatric cancer cell lines to identify multiple opportunities for drug repurposing: Confirmatory screen for LAN-5 cells (AID 1347113); note: nearly all actives have a fitted effect of over 65% in size
Outline: as §1

[7] = qHTS of pediatric cancer cell lines to identify multiple opportunities for drug repurposing: Confirmatory screen for DAOY cells (AID 1347114); note: nearly all actives have a fitted effect of over 65% in size
Outline: (§2)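 Viability measured as metabolically active cells via CellTiter-Glo luminescence following 48 hours of compound exposure, 11-point dilutions in confirmatory testing. 500-1,000 cells/well plated 5 hours before dosing; controls were DMSO and 2.3 µM bortezomib.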

[8] = qHTS of pediatric cancer cell lines to identify multiple opportunities for drug repurposing: Confirmatory screen for NB-EBc1 cells (AID 1347115);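 note: cells exposed to compound for 48 h before the viability read; nearly all actives have a fitted effect of over 45% in size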
Outline: as §1

[9] = qHTS of pediatric cancer cell lines to identify multiple opportunities for drug repurposing: Confirmatory screen for SJ-GBM2 cells (AID 1347116); note: nearly all actives have a fitted effect of over 60% in size
Outline: as §2

[10] = qHTS of pediatric cancer cell lines to identify multiple opportunities for drug repurposing: Confirmatory screen for BT-37 cells (AID 1347117); note: nearly all actives have a fitted effect of over 55% in size
Outline: as §1

[11] = qHTS of pediatric cancer cell lines to identify multiple opportunities for drug repurposing: Confirmatory screen for TC32 cells (AID 1347118);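 note: cells exposed to compound for 48 h before the read; nearly all actives have a fitted effect of over 65% in size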
Outline: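 Measured quantity: luminescence from CellTiter-Glo, reflecting metabolically active TC32 cells following 48 h of compound. Curves came straight from multi-point titrations, with 8 or 11 points in primary and 11 in confirmatory screening.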

[12] = qHTS of pediatric cancer cell lines to identify multiple opportunities for drug repurposing: Confirmatory screen for MG 63 (6-TG R) cells (AID 1347119); note: nearly all actives have a fitted effect of over 55% in size
Outline: as §1

[13] = qHTS of pediatric cancer cell lines to identify multiple opportunities for drug repurposing: Confirmatory screen for control Hh wild type fibroblast cells (AID 1347121); note: nearly all actives have a fitted effect of over 70% in size
Outline: as §1

[14] = qHTS of pediatric cancer cell lines to identify multiple opportunities for drug repurposing: Confirmatory screen for Rh41 cells (AID 1347123);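 note: 48 h compound exposure; nearly all actives have a fitted effect of over 60% in size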
Outline: as §1

[15] = qHTS of pediatric cancer cell lines to identify multiple opportunities for drug repurposing: Confirmatory screen for Rh18 cells (AID 1347125); note: nearly all actives have a fitted effect of over 55% in size
Outline: as §1

[16] = qHTS of pediatric cancer cell lines to identify multiple opportunities for drug repurposing: Confirmatory screen for Rh30 cells (AID 1347126); note: nearly all actives have a fitted effect of over 55% in size
Outline: as §1

[17] = qHTS of pediatric cancer cell lines to identify multiple opportunities for drug repurposing: Confirmatory screen for OHS-50 cells (AID 1347128)
Outline: as §1

[18] = qHTS of pediatric cancer cell lines to identify multiple opportunities for drug repurposing: Confirmatory screen for U-2 OS cells (AID 1347122); note: nearly all actives have a fitted effect of over 65% in size
Outline: as §1

[19] = qHTS of pediatric cancer cell lines to identify multiple opportunities for drug repurposing: Confirmatory screen for SK-N-SH cells (AID 1347129);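 note: cells exposed to compound for 48 h before viability read; nearly all actives have a fitted effect of over 60% in size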
Outline: as §1

Measured: Potency
Potency is the fitted concentration of half-maximal effect.

C[N+](C)(C)CC(=O)O
inactive: [1]

COc1ccc(C2Sc3ccccc3N(CCN(C)C)C(=O)C2OC(C)=O)cc1 (centres undefined)
inactive: [1]

C[N+]1(C)[C@@H]2CC(OC(=O)[C@H](CO)c3ccccc3)C[C@H]1[C@H]1O[C@@H]12 (some centres undefined)
inactive: [1]

Cc1ccc(C(=O)Nc2cccc(C(F)(F)F)c2)cc1Nc1nc(-c2cccnc2)nc2c1cnn2C
active: [1] 18.7 µM

O=C(NCc1ccccc1)c1csc(Nc2ccncn2)n1
active: [1] 9.35 µM

CC(=O)N(C)C1(c2ccccc2)CCN(CCC[C@]2(c3ccc(Cl)c(Cl)c3)CCCN(C(=O)c3ccccc3)C2)CC1
active: [1] 18.7 µM

C[C@@H](O)[C@H]1C(=O)N2C(C(=O)O)=C(S[C@@H]3CN[C@H](C(=O)N(C)C)C3)[C@H](C)[C@H]12
inactive: [1]

Nc1nc(F)nc2c1ncn2[C@@H]1O[C@H](COP(=O)(O)O)[C@@H](O)[C@H]1O
inactive: [1]

O=C(O)c1ccc(-c2c[nH]c3ncc(-c4ccccc4)cc23)cc1C1CCCC1
active: [4] 9.27 µM
not listed: [18] | [19]
inactive: all other assays above

CCc1ccc(OCc2ccccc2C(=O)Nc2ccc3nc(C)cc(N)c3c2)cc1
inactive: [16]
active: [1] 9.35 µM | [2] 9.27 µM | [3] 3.69 µM | [4] 0.827 µM | [5] 9.27 µM | [6] 7.37 µM | [8] 8.27 µM | [9] 11.7 µM | [10] 7.37 µM | [11] 1.17 µM | [12] 4.14 µM | [13] 9.27 µM | [18] 8.27 µM | [14] 9.27 µM | [15] 8.27 µM | [17] 9.27 µM | [19] 8.33 µM

CC1(C)O[C@H]2C[C@@H]3[C@H]4CCC5=CC(=O)C=C[C@]5(C)[C@@]4(F)[C@@H](O)C[C@]3(C)[C@]2(C(=O)CO)O1
not listed: [8] | [11] | [13]
inactive: all other assays above

NS(=O)(=O)c1cccc2c1C(=O)c1cccc(O)c1C2=O
inactive: [8]
active: [1] 0.935 µM | [2] 2.93 µM | [3] 2.33 µM | [4] 2.93 µM | [5] 1.04 µM | [6] 1.85 µM | [7] 2.33 µM | [9] 4.14 µM | [10] 0.737 µM | [11] 0.827 µM | [13] 2.93 µM | [18] 1.04 µM | [14] 0.657 µM | [15] 2.33 µM | [16] 2.93 µM | [17] 2.93 µM | [19] 2.09 µM

COc1ccc2cccc(CCNC(C)=O)c2c1
inactive: [1]

CCN(CC)CCOc1ccc(C(=C(Cl)c2ccccc2)c2ccccc2)cc1
inactive: [1]

COC(=O)C1=CO[C@@H](O)[C@@H]2C(CO)=CC[C@@H]12
inactive: [1]

CC1(C)CCC[C@@]2(C)[C@@H]1CC[C@@]1(C)OC(=O)C[C@H]21
active: [4] 26.1 µM | [16] 0.0185 µM
not listed: [9] | [11] | [14]
inactive: all other assays above

NC(=O)c1cccc(-c2cc(Nc3ccc(OC(F)(F)F)cc3)ncn2)c1
inactive: [1]

O=C1NC(=O)C(=Cc2ccc(-c3ccc(F)cc3)o2)S1
inactive: [1]

COc1ccc(-c2coc3cc(O)ccc3c2=O)cc1
inactive: [1]

C=C1C(=O)[C@@]23C(CC[C@@H]1[C@H]2O)[C@@]12CO[C@]3(O)[C@@H](O)[C@@H]1C(C)(C)CC[C@@H]2O (some centres undefined)
inactive: [13]
active: [1] 4.69 µM | [2] 4.14 µM | [3] 9.27 µM | [4] 4.65 µM | [5] 7.37 µM | [6] 4.14 µM | [7] 11.7 µM | [8] 8.27 µM | [9] 20.8 µM | [10] 18.5 µM | [11] 13.1 µM | [12] 10.4 µM | [14] 2.93 µM | [15] 14.7 µM | [16] 5.85 µM | [17] 20.8 µM | [19] 10.5 µM

COc1ccc2cc(-c3nc(-c4ccc(S(C)=O)cc4)[nH]c3-c3ccncc3)ccc2c1 (centres undefined)
inactive: [1]

COc1cccc([C@@H](C)NCCCc2ccccc2Cl)c1
inactive: [1]

CC(C)(C)COc1ccc(-n2cc(C(=O)O)cn2)cc1C#N
inactive: [1]

O=C1C(Cl)=C(NCCN2CCOCC2)C(=O)c2ncccc21
active: [1] 4.69 µM | [2] 4.14 µM | [3] 2.08 µM | [4] 1.04 µM | [5] 2.61 µM | [6] 2.93 µM | [7] 7.37 µM | [8] 5.85 µM | [9] 14.7 µM | [10] 1.47 µM | [11] 1.04 µM | [12] 1.04 µM | [13] 20.8 µM | [18] 1.65 µM | [14] 1.17 µM | [15] 3.29 µM | [16] 7.37 µM | [19] 7.43 µM

O=c1ccn([C@@H]2O[C@H](CO)[C@H](O)[C@H]2O)c(=O)[nH]1
inactive: [1]
